We go through 70 compounds from PubChem BioAssay AID1942 (Johns Hopkins Ion Channel Center, 2009).

Hit rate of the full screen: of about 2,400 compounds, about 580 (24%) were called active. Not all results are given here. A number with no mark means an inactive call.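 How the source made its calls: active means activity change at or above the mean plus 3 SD of buffer wells without dofetilide, per plate; inactive means the rest.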

For the test, the target named is Potassium voltage-gated channel subfamily KQT member 2 (Rattus norvegicus) (UniProt O88943). The experiment in a line: KCNQ2 potentiation in CHO cells – cell-based, FluxOR thallium flux, counter-screen for hERG block protector project, confirmation (AID 1942).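 Further: normalized value minus buffer-control mean plus three SD of buffer wells.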 To be noted: FluxOR thallium flux fluorescence, at 10 µM, active compounds read high. On the technique in general: Counterscreens check selectivity or assay interference.
Potassium voltage-gated channel subfamily KQT member 2 (Rattus norvegicus), sequence (O88943 whole entry, looked up): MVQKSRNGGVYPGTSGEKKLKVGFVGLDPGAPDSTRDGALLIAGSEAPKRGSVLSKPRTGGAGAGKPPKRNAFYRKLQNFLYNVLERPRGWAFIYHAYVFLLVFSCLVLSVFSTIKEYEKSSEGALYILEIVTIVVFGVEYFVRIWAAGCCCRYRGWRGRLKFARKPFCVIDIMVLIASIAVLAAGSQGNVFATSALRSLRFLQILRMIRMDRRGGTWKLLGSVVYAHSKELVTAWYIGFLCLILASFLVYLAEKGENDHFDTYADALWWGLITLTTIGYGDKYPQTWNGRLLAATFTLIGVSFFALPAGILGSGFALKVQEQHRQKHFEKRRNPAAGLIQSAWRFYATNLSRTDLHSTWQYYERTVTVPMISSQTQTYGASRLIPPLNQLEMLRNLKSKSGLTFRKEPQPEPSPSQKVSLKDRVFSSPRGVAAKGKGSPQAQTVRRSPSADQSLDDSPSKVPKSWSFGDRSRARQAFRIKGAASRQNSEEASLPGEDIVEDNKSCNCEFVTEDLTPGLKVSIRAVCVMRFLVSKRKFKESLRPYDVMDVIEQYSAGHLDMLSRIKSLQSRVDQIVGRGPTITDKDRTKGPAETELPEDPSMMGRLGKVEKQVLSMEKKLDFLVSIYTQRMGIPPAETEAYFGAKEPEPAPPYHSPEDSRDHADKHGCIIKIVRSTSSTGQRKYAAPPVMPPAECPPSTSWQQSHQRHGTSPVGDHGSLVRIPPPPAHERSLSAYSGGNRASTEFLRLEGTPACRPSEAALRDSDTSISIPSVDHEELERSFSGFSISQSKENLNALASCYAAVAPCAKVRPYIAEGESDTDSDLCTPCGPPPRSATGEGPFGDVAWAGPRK
Turning to `Cc1ccsc1CN(C(=O)c1ccc([N+](=O)[O-])cc1)C1CCS(=O)(=O)C1` (stereo not given), the activity change, less the hit threshold is -17.5%.
Next, `Clc1ccc(Nc2ccc(Cl)nn2)cc1`: 7.4% (active); `O=C(O)c1cc(/C=N\O)ccc1OCc1ccccc1`: -16.1%; `O=c1c2cc(Br)ccc2nc(-c2ccc(Cl)cc2)n1O`: 133% (active).
To `COc1ccc(CS(=O)(=O)CC2(O)CCN(C(=O)c3cccc(C(F)(F)F)c3)CC2)cc1` belongs -25.4%; to `CCOC(=O)C1CCN(C(=O)CCS(=O)(=O)c2ccc3c(c2)CCN3C(=O)CC)CC1`, -16.7%.
Next, `COc1ccc(CC(=O)Nc2ccc(-c3noc(-c4ccccc4OC)n3)cc2)cc1`: -16.7%; `C=CCN(CC=C)C(=S)NC(=O)c1ccc(OC)cc1`: 10.1% (active); `COc1ccc(S(=O)(=O)Nc2cccc(-n3cnnn3)c2)cc1`: -11.2%.
As to `CC(=O)NCCc1nc2cc(NC(=O)c3ccc(Cl)cc3)ccc2n1C`, the activity change, less the hit threshold is -14.1%.
`CC(C)(C)c1cc(-c2n[nH]c(=S)n2-c2ccccc2F)n[nH]1`: the activity change, less the hit threshold is 11.5% (active).
In the case of `Cc1ccccc1NC1=NC(=S)N(c2ccccc2)C12CCCCC2`, the activity change, less the hit threshold was 11.4% (active).
Next, `CCCCOc1ccc(CC(=O)NCC(=O)O)cc1`: -16.8%; `CCCCCCc1cc2cc(-c3nnc(-c4ccccc4)o3)c(=O)oc2cc1O`: -23.8%.
To `COc1ccc(S(=O)(=O)n2nc(C)c(S(=O)(=O)N3CCOCC3)c2C)cc1OC` belongs -19%; to `CCOCCCNC(=O)C(NC(=O)Cc1cccs1)c1ccc(C)cc1` (stereo not given), -21.4%.
Turning to `COc1cc(/C=N/NC(=O)NC2CCCCC2)ccc1O`, the activity change, less the hit threshold was -11.5%.
`CS(=O)(=O)N1CCN(c2ccccc2NC(=O)Nc2cccc(Cl)c2)CC1`: the activity change, less the hit threshold is -24.2%.
Turning to `S=C(Nc1ccccc1)Nc1nc2ccccc2n1CCOc1ccccc1`, the activity change, less the hit threshold was -19.7%.
To `COc1cc(/C=C2/SC(=S)N(CC(=O)O)C2=O)ccc1OCC(=O)Nc1ccc(C)c(C)c1` belongs -18.3%; to `Nc1nc2n(n1)C1(CCCCC1)C1=C(CCCC1)N2`, -18.5%; to `Cc1ccc(C(=O)c2ccccc2C(=O)O)c(O)c1`, -21.5%.
To `CC(=O)CSc1ncnc2sc3c(c12)CCC(C)C3` (stereo not given) belongs 89.9% (active).
Next, `Cc1ccc(NS(=O)(=O)c2ccc(NC(=O)c3ccccc3C(=O)O)cc2)cc1C`: -17%; `COC(=O)/C=C1\S/C(=N/N=C/c2ccco2)NC1=O`: -11%; `COc1cccc(C(=O)NNC(=O)C(=O)Nc2ccc(C)c(Cl)c2)c1`: 66.8% (active).
On to `O=C(Nc1ccccc1C(=O)O)c1cccc(NC(=O)c2ccco2)c1`, for which the activity change, less the hit threshold was -3.3%.
Consider `CCOC(=O)Cc1csc(NC(=S)NC(=O)c2ccc(C)cc2)n1`, for which the activity change, less the hit threshold is -3.1%.
As to `COc1ccccc1NC(=O)C(=O)NNC(=O)COc1ccc2ccccc2c1`, the activity change, less the hit threshold was 93.1% (active).
Regarding `Cc1ccc(C(=O)Sc2cccccc2=O)cc1`, the activity change, less the hit threshold was 78.4% (active).
Turning to `CN(C)/C(=N\S(=O)(=O)c1ccccc1)c1ccc(F)cc1`, the activity change, less the hit threshold was -9.6%.
To `CCOc1cccc(Nc2cc3n(c(=O)n2)CCc2cc(OC)c(OC)cc2-3)c1` belongs -19.8%.
As to `O=C(Nn1cnnc1)c1ccncc1`, the activity change, less the hit threshold was -10.9%.
Turning to `COc1cc(/C=C2/OC(=O)c3cc([N+](=O)[O-])ccc32)cc(OC)c1OC`, the activity change, less the hit threshold is -15.4%.
Regarding `COc1ccc(NC(=O)CN2C(=O)S/C(=C/c3cccn3-c3ccc(C(=O)O)cc3)C2=O)cc1`, the activity change, less the hit threshold was -22.6%.
Take `Fc1ccccc1NC(=S)N/N=C/c1ccccc1Br`: the activity change, less the hit threshold was -25.7%.
To `CCN1C(=O)/C(=C\c2ccc(-c3cccc(C(=O)OC)c3)o2)SC1=Nc1ccc(C(=O)O)cc1` belongs -22.8%; to `CN(Cc1ccccc1)C(=O)CCc1ccccc1`, -22.5%; to `CC(C)C1Cc2c(sc3[nH]c(=S)n(Cc4ccccc4)c(=O)c23)CO1` (stereo not given), 19.3% (active).
Take `CCCCNC(=S)N/N=C/C1=CCC2CC1C2(C)C` (stereo not given): the activity change, less the hit threshold was -17.2%.
In the case of `O=C(Nc1ncc(Br)s1)C(Cc1ccccc1)n1cccc1` (stereo not given), the activity change, less the hit threshold was -5.9%.
Regarding `CSc1ccccc1C(=O)NCc1ccc(C)cc1`, the activity change, less the hit threshold is -15.6%.
To `C/C(=N\NC(=O)c1ccoc1C)c1cccc2ccccc12` belongs 55% (active).
To `CC(=O)N(C1=C(N)C(=O)c2ccccc2C1=O)C(C)C` belongs -9.1%; to `CC(C)N(Cc1ccccc1)C(=S)NC(=O)C1(C)CC1(Cl)Cl` (stereo not given), 32.4% (active); to `Cc1ccc(NN=Nc2nc3c([nH]2)c(=O)n(C)c(=O)n3C)cc1`, -16.4%.
Next, `CCOC(=O)c1cnn(-c2nc(SC)nc3sc4c(c23)CCCC4)c1N`: -23.6%.
On to `COc1ccccc1-n1cnc2sc(C)c(C)c2c1=O`, for which the activity change, less the hit threshold was -17.7%.
Take `Cc1oc(-c2cccs2)nc1CN1CCC(C(=O)N2CCCC2)CC1`: the activity change, less the hit threshold is -17.4%.
To `Cc1ccccc1Cc1c(C)nc2c(C(=O)NCc3ccc4c(c3)OCO4)cnn2c1C` belongs -18.7%; to `Cc1cc(S(=O)(=O)Nc2ccc(C(=O)N3CCN(C(=O)c4ccco4)CC3)cc2)ccc1F`, 3.4% (active).
`COc1ccc(C(=O)CC(=O)C(=O)Nc2ccc(Cl)cc2)cc1`: the activity change, less the hit threshold is -2.1%.
For `COc1cccc(-n2nc(C(=O)O)c3ccccc3c2=O)c1`, the activity change, less the hit threshold is 3.7% (active).
Next, `N=C1S/C(=C\c2ccc(-c3cccc(Cl)c3)o2)C(=O)N1c1nccs1`: -9.5%.
For `O=C(O)CCCN1C(=O)C2C3c4ccccc4C(c4ccccc43)[C@@H]2C1=O` (stereo not given in full), the activity change, less the hit threshold is -24.6%.
For the compound `COc1ccc2nc(/N=C/c3c(C)[nH]n(-c4ccc(C)cc4)c3=O)sc2c1`, the activity change, less the hit threshold was 103% (active).
On to `N#Cc1cc(-c2ccccc2)nnc1Oc1ccccc1`, for which the activity change, less the hit threshold is -14.7%.
Next, `CCCOC(=O)CN1C(=O)c2ccc(C(=O)OCCC)cc2C1=O`: -12.2%; `O=C(NC(=S)Nc1ccc(N2CCCCC2)c(Cl)c1)c1cccs1`: -0.7%.
Next, `Cc1ccc(-n2nc(C)c3c2OC(N)=C(C#N)C3c2ccoc2)cc1` (stereo not given): -13.7%; `Cc1cccc(N/C(N)=N/c2nc(C)cc(=O)[nH]2)c1`: -13.7%; `COC(=O)c1ccc(NC(=S)NC(=O)c2cc(-c3ccccc3)nc3ccccc23)cc1`: 1.1% (active).
In the case of `Cc1cccc(NC(=O)CN2C(=O)S/C(=C\c3cccn3-c3cccc(C(=O)O)c3)C2=O)c1`, the activity change, less the hit threshold was -18.5%.
Next, `COc1ccc(C(=O)NC(=S)N2CCC(C)CC2)cc1Br`: 51% (active).
For the compound `O=C(Nc1nc2c(Br)cc(Br)cc2c(=O)s1)C1CCC1`, the activity change, less the hit threshold is 9.5% (active).
To `O=C(NC(=S)N1CCCc2ccccc21)c1ccc(Br)cc1` belongs 18.2% (active); to `C=CCn1c(O)c(N=NC(=S)Nc2ccccc2F)c2cc(S(=O)(=O)N3CCOCC3)ccc21`, -16.8%.
To `CCOC(=O)C(=CNc1cc(C)ccc1[N+](=O)[O-])C(=O)OCC` belongs -8.6%; to `O=C(NC(=S)N1CCc2ccccc21)c1ccccc1Cl`, 65.2% (active); to `Cc1ccc(C(C)C)cc1OCCn1cncn1`, -20.3%.
